Experimental findings from PubChem BioAssay (NCATS) are described below.

Molecules are shown by their SMILES. Records with an inconclusive call do not appear. Entries that show only a call come without a potency. Active and inactive are the calls of the source. Calls come from the whole dose curve; as a rule, active = well fitted inhibition curve with a large enough effect; inconclusive = small, poorly fitted or top-dose-only effect; inactive = flat fitted curve, though single readings scatter.
Potency is the fitted concentration of half-maximal effect.

Sequence of Voltage-gated inwardly rectifying potassium channel KCNH2 (Homo sapiens) (Q12809 whole entry, looked up): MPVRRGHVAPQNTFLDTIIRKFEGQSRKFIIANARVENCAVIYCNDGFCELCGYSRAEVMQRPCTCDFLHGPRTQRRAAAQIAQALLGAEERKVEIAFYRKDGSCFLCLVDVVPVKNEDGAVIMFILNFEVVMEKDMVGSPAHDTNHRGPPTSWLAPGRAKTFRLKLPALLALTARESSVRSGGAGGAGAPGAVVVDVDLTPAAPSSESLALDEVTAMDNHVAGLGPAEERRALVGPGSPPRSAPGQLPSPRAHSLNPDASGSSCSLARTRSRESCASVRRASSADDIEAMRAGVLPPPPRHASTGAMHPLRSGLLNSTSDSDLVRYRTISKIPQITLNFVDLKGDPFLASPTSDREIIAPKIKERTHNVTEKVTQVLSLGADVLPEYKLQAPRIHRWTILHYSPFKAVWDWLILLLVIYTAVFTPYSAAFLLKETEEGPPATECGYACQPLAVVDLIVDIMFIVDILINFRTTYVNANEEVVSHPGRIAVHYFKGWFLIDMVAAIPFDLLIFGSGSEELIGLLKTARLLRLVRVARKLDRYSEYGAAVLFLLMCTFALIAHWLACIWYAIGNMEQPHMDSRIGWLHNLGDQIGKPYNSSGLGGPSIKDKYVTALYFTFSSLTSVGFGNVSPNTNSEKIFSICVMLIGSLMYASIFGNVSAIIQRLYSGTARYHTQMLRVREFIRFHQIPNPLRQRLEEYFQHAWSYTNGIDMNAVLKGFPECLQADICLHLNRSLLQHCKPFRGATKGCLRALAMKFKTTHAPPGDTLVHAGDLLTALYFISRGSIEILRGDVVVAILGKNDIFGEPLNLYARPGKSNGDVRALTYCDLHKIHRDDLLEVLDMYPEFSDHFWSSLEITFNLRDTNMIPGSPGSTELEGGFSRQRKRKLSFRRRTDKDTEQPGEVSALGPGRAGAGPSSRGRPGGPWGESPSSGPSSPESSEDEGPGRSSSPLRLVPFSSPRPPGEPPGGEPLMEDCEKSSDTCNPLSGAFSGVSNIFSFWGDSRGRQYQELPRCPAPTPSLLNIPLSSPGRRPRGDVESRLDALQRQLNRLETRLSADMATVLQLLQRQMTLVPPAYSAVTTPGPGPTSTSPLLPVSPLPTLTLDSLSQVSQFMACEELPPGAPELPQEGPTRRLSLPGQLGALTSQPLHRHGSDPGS

This assay has as its target Voltage-gated inwardly rectifying potassium channel KCNH2 (Homo sapiens) (UniProt Q12809). Put plainly: qHTS Assay for Small Molecule Inhibitors of the Human hERG Channel Activity (AID 588834).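 Note: lower thallium flux fluorescence means stronger hERG block; nearly all actives have a fitted effect of over 50% in size.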 The settings on record: U2OS BacMam hERG, FluxOR thallium flux fluorescence; series mostly up to 46.1 µM. From the text:
NIH Chemical Genomics Center [NCGC]
National Institutes of Environmental Health Sciences [NIEHS]
National Toxicology Program [NTP]
We have developed a 1536-well cell-based assay for quantitative high throughput screening (qHTS) to determine in vitro hERG channel blockage as a measure of cardio toxicity with small molecules. This particular assay uses the U2OS cell line which is derived from human osteosarcoma.
NCGC Assay Protocol Summary:
HERG assay (FluxORTM thallium flux assay) was initially developed by Invitrogen/Molecular Probes, and then miniaturized into 1536-well plate in a homogeneous format by NCGC. This assay measures the activity of potassium channel using thallium dye (FluxOR) flux as surrogate measurement for potassium into the cells with a FDSS-7000 kinetic plate reader (Hamamatsu Corp., Hamamatsu City, Japan). The hERG ion channel is transduced into mammalian cells (U2OS) using a baculovirus (Bacmam) construct harboring the hERG K+ ion channel. So far we screened LOPAC1280 library (Sigma), the NTP collection of 1408 compounds, and the NCGC Pharmaceutical Collection (NPC), in which many well defined HERG blockers are present. The rank order potencies of many of these compounds are similar to that of other HERG assays (membrane potential, Rb+ flux, patch clamp, etc). This quick and homogeneous assay is also found to be sensitive, specific, and robust.
Using the FluxORTM thallium flux assay, the activity of potassium channel using thallium dye (FluxOR) flux as surrogate measurement for potassium into the cells was measured in the U2OS cell line transduced with hERG K+ ion channel using a baculovirus (Bacmam) using Opti-MEM medium (Invitrogen) containing 2% fetal calf serum (FCS, HyCone) following loading buffer addition, compound treatment for around 10 minutes and finally adding stimulation buffer. The assay was performed in black clear Kalypsys 1536-well plates. In the screen, Astemizole was used as positive controls. Library compounds were measured for their ability to cause hERG channel blockage in the cell line, as reflected by a decrease in fluorescence intensity, in a concentration-dependent manner. […] AC50 values were determined from concentration-response data modeled with the standard Hill equation.
qHTS protocol for hERG-U2OS cellular assay
[Step] [Parameter] [Value] [Description]
1. Day 1: Replace medium in 70-80% confluent T225 flask with 2.5 mL of hERG-BacMam virus plus 12.5 mL of phosphate buffered saline (PBS) (corresponding roughly to a multiplicity of infection ratio of 100 virus particles/cell)
2. Incubation: 4 hrs @ room Temperature in Dark
3. Reagent; Remove virus; wash once with 25 ml DPBS
4. Reagent; 35 ml culture medium
5. Incubation; 37 °C overnight
6. Day2: Reagent; 3 uL; 2000 U2OS cells/well
7. Time; 4 hr; 37 °C incubation
8. Loading buffer; 1 uL; 0.7X;
9. Incubation: 1hr @ RT in Dark.
12. Time; 10min; 37 °C incubation
13. Read fluorescence Intensity on FDSS for 10 Sec with 1 sec interval
14. Reagent; 1 uL; stimulation buffer
15. Read fluorescence Intensity on FDSS for 2 min with 1 sec interval
16. Detection; Fluorescence Intensity; FDSS
For orientation: In qHTS, concentration-response curves come from the screen itself.
Regarding `CCOc1ccc2c3c1O[C@H]1[C@@H](O)C=C[C@H]4[C@@H](C2)N(C)CC[C@@]341`, the Potency entry was “inactive”. On to `S=C(S)N1CCNCC1`, for which the Potency entry is “inactive”. In the case of `[H+].[H+].[Hg+2].[O-]B([O-])[O-].[c-]1ccccc1` it was 10 µM (active); in that of `C[C@@H](Cc1ccccc1)NCCC(c1ccccc1)c1ccccc1`, 0.631 µM (active).

For the compound `CCC(N)Cc1c[nH]c2ccccc12` (stereo not given), the Potency entry is “inactive”.

Consider `COc1ccc2[nH]cc(CCN)c2c1`, for which the Potency result was “inactive”. In the case of `CCCCCCCCOC(=O)c1ccccc1C(=O)OCCCCCCCC` it was “inactive”. In the case of `Oc1ccc2c3c1O[C@H]1c4[nH]c5ccccc5c4C[C@@]4(O)C(C2)N(CC2CC2)CCC314` (stereo not given in full) it was 0.794 µM (active); in that of `C[C@H]1CC[C@]2(NC1)O[C@H]1C[C@H]3[C@@H]4CC[C@H]5C[C@@H](O)CC[C@]5(C)[C@H]4CC[C@]3(C)[C@H]1[C@@H]2C`, “inactive”. Consider `Clc1ccc(C(Cn2ccnc2)OCc2csc3c(Cl)cccc23)c(Cl)c1` (stereo not given), for which the Potency is 3.98 µM (active). In the case of `CC(N)Cc1c[nH]c2ccc(O)cc12` (stereo not given) it was “inactive”; in that of `C#CCN1CC(=O)N(COC(=O)C2C(C=C(C)C)C2(C)C)C1=O` (stereo not given), “inactive”; in that of `Cc1cc(C)cc(C(=O)OC2C[C@H]3CC[C@@H](C2)N3C)c1` (stereo not given in full), 3.98 µM (active).

Consider `CP(=O)(O)C1=CCNCC1`, for which the Potency result was “inactive”. Under `NCC(O)c1cc(O)c(O)cc1F` (stereo not given) stands “inactive”; under `CC1OC1P(=O)(O)O` (stereo not given), “inactive”. In the case of `O=[N+]([O-])c1ccc2nc(N3CCNCC3)ccc2c1` it was “inactive”; in that of `CN1[C@@H]2CC[C@H]1CC(OC1c3ccccc3CCc3ccccc31)C2` (stereo not given in full), 8.91 µM (active). Turning to `NCC(CP(=O)(O)O)c1ccc(Cl)cc1` (stereo not given), the Potency entry is “inactive”.

As for `CCC1(c2ccccc2)C(=O)NC(=O)N(C(=O)c2ccccc2)C1=O` (stereo not given), the Potency result is “inactive”. In the case of `NNC(=O)c1ccc(O)cc1` it was “inactive”; in that of `C=CCN1CCC23c4c5ccc(O)c4O[C@H]2C(=O)CC[C@@]3(O)C1C5` (stereo not given in full), “inactive”. Take `CCC1(c2ccccc2)C(=O)NC(=O)N(C)C1=O` (stereo not given): the Potency result is “inactive”.

As for `CC(=O)c1c(O)c(C)c(O)c(Cc2c(O)c3c(c(C(=O)/C=C/c4ccccc4)c2O)OC(C)(C)C=C3)c1O`, the Potency result is “inactive”. Regarding `C[C@H]1CCC[C@H](O)CCCCCc2cc(O)cc(O)c2C(=O)O1`, the Potency result is “inactive”. With `C[C@]12Cc3cn4c(nc3C=C1CCC1C2CC[C@@]2(C)[C@H]1CC[C@@]2(O)C#N)nc1ccccc14` (stereo not given in full), the Potency was 2 µM (active). In the case of `N[C@@]1(C(=O)O)CC[C@@H](C(=O)O)C1` it was “inactive”. In the case of `CC1CCC(C(C)C)C(OC(=O)c2ccccc2N)C1` (stereo not given) it was “inactive”.

As for `CC(=O)OCC(=O)[C@H]1CC[C@H]2[C@@H]3CC[C@H]4C[C@H](O)CC[C@]4(C)[C@H]3C(=O)C[C@]12C`, the Potency result is “inactive”. Under `OC[C@@H](O)[C@H]1O[C@@H]2O[C@H](C(Cl)(Cl)Cl)O[C@@H]2[C@H]1O` stands “inactive”; under `C[N+](C)(C)CC#CCN1CCCC1=O`, “inactive”; under `N[C@@H](CCl)C(=O)O`, “inactive”. With `Cc1cccc(C(C)c2cnc[nH]2)c1C` (stereo not given), the Potency result was “inactive”. In the case of `O=[N+]([O-])c1cc(I)c(O)c(I)c1` it was “inactive”; in that of `CC(=O)[C@H]1CC[C@H]2[C@@H]3CC[C@@H]4C[C@H](O)CC[C@]4(C)[C@H]3CC[C@]12C`, “inactive”; in that of `Clc1cc(I)cc(Cl)c1NC1=NCCN1`, “inactive”. As to `CN1CCc2cccc(Cl)c2CC1`, the Potency result was “inactive”. In the case of `C[C@@H](Cc1ccccc1)N(C)C` it was “inactive”. `O=[N+]([O-])c1ccc(F)c([N+](=O)[O-])c1`: the Potency result was “inactive”. `O=C(NC(=O)c1c(F)cccc1F)Nc1ccc(Cl)c(Oc2ncc(C(F)(F)F)cc2Cl)c1`: the Potency entry was “inactive”.
